Data as given in the supplement of paper PMC6555819.

What was measured:
Experiment in all cases: PBM binding z-score (relative to random genomic background probes); higher = stronger binding; sequences stand for … in GC…GCGATTGACAGCGTAGAATGAAGG
[1] = system: FXR:RXRa (NR concentration 270 nM, RXRa partner concentration 90 nM)
Summary of the method: (§1)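 Binding z-scores take random background probes as their reference. They come from custom Agilent 4×180K protein-binding microarrays incubated 1 h with ligand-free nuclear receptor dimers, with antibodies against each partner (one per run) detecting binding. Scanned fluorescence was regression-normalized.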

[2] = system: LXRa:RXRa (NR concentration 270 nM, RXRa partner concentration 90 nM)
Summary of the method: as §1

[3] = system: LXRa homodimer (NR concentration 270 nM)
Summary of the method: as §1

[4] = system: LXRb:RXRa (NR concentration 270 nM, RXRa partner concentration 90 nM)
Summary of the method: as §1

[5] = system: LXRb homodimer (NR concentration 270 nM)
Summary of the method: as §1

[6] = system: PPARa:RXRa (NR concentration 270 nM, RXRa partner concentration 90 nM)
Summary of the method: as §1

[7] = system: PPARg:RXRa (NR concentration 180 nM, RXRa partner concentration 90 nM)
Summary of the method: as §1

[8] = system: PPARg:RXRa 270nM:90nM, anti-RXR (NR concentration 270 nM, RXRa partner concentration 90 nM)
Summary of the method: as §1

[9] = system: PPARg:RXRa 30nM:10nM, anti-RXR (NR concentration 30 nM, RXRa partner concentration 10 nM)
Summary of the method: as §1

[10] = system: PPARg:RXRa 90nM:30nM, anti-RXR (NR concentration 90 nM, RXRa partner concentration 30 nM)
Summary of the method: as §1

Sequence | PBM binding z-score [1] | PBM binding z-score [2] | PBM binding z-score [3] | PBM binding z-score [4] | PBM binding z-score [5] | PBM binding z-score [6] | PBM binding z-score [7] | PBM binding z-score [8] | PBM binding z-score [9] | PBM binding z-score [10]
ATCTCTAGGTAAAGATAGTGCAGTGAATGCAAAT | 0.222 | 1.16 | 0.00124 | 0.147 | 0.236 | 0.141 | 0.354 | 0.233 | 0.0457 | 0.565
CCTACTGGGCCATTCAGAGGTCATGGATCATATG | 2.57 | 4.16 | 5.17 | 3.61 | -0.202 | 4.54 | 2.64 | 3.6 | 1.23 | 3.29
CGAACTAGGTCAGAACAGGACAGTAAAGGATGAT | 1.48 | 0.875 | -0.0273 | 0.738 | -0.326 | 3.33 | 5.37 | 4.63 | 1.83 | 3.65
TCTTGTAGATCAAAGTTTAAGAAAGCCGAAGCCT | 0.983 | 1.1 | 0.0318 | 0.659 | 0.169 | 2.46 | 4.04 | 5.01 | 5.17 | 5.73
TCTGACAGGTGAAGGTAACTCAGGTACGCAGTCG | 0.497 | 1.97 | -0.123 | 0.856 | -0.258 | 1.14 | 0.602 | 1.55 | 2.9 | 2.32
GATACAGGGTCTGCTAGAGGCCAGAGTATGGAAA | -0.351 | -0.359 | -0.605 | -0.772 | -0.649 | -0.759 | 0.108 | -0.444 | -0.281 | -0.382
AGAATGAGGTTATACGAAGATCAGGGAAGAAAGT | 2.26 | 1.67 | -0.199 | 1.54 | -0.139 | 3.25 | 1.68 | 1.8 | 0.749 | 1.51
CGTCAAAGTGCAACTAAGGTAACGTAAAGCACGC | 0.888 | 0.803 | -0.122 | 0.5 | -0.623 | 1.29 | 0.842 | 0.685 | 0.0299 | 0.977
CCTACTGGGGCAAGGTCATTGATCAGTCAAAGCA | 3.59 | 3.26 | 1.02 | 2.98 | -0.569 | 4.29 | 5.81 | 5.36 | 2.53 | 4.8
TCCTATAGGTAATACAGGTGAAAGTCGGCATCTA | 0.774 | 0.986 | -0.00145 | 0.839 | 0.103 | 1.84 | 0.918 | 1.91 | 3.2 | 2.41
GATACAGGGTCAGCAAGAGGCCAGAGTATGGAAA | 4.96 | 3.07 | -0.295 | 2.49 | -0.626 | 4.8 | 3.55 | 3.6 | 1.29 | 2.37
